Beta cell apopt: inhibitors of cytokine-induced beta cell apoptosis, primary screen, luminescence; INS-1E cytokine-induced death, ATP luminescence, 48 h; percent of positive-control rescue, neutral wells zero; protection from apoptosis, % (concentration not given with the values); actives 0.8% (n = 300,000);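 active = Every replicate reaches about 75%, or at least half do and their mean reaches it too, limit read from the data; inconclusive = At least half of replicates reach the limit but their mean does not; inactive = Under half of replicates reach the limit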;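 also: 0% = cytokine-treated negative control wells and 100% = positive control rescue; higher means more ATP so stronger rescue from cytokine killing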
NTR1 ag: agonists of human NTR1, primary screen, imaging, U2OS cells, beta-arrestin-GFP, high content; NTR1-U2OS beta-arrestin-GFP spot imaging, agonist mode; activation, % at 20 µM; actives 0.17% (n = 330,000);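 active = activation at or above 40% of the spot to cytoplasm intensity ratio, with at least 20 cells analyzed; inconclusive = wells under 20 cells, flagged as cytotoxic or low count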;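 also: 0% = DMSO without peptide and 100% = 100 nM NTR1 peptide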
Target sequence (P30989 whole entry, looked up): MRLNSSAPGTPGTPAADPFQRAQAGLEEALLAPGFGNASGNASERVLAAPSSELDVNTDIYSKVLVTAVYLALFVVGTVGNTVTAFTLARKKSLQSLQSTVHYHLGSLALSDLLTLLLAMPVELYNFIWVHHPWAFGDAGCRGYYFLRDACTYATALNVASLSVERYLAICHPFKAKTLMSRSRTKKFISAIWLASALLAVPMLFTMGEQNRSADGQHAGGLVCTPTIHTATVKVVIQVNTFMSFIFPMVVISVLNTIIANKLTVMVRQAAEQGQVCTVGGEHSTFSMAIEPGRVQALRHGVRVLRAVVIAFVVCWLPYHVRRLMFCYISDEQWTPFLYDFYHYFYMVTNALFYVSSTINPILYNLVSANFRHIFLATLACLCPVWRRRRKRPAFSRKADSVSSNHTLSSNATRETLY
Jurkat NFkB inh: inhibitors of induced NF-kB luciferase reporter, primary screen, TCR NF-kB activation inhibitor project, cell-based, luminescence, uHTS; Jurkat, PMA/ionomycin-induced NF-kB luciferase reporter; inhibition, % at 4 µM; actives 0.53% (n = 330,000); AID 435003, 2010; in the data active = inhibition above about 50%
Mdm2 MdmX PPI: inhibitors of human Mdm2-MdmX association, primary screen, cell-based, luminescence, split luciferase, SaOS-2, uHTS. Protein Mdm4 (Homo sapiens) + E3 ubiquitin-protein ligase Mdm2 (Homo sapiens), …. SaOS-2 split-luciferase Mdm2/MdmX complementation. actives 3% (n = 330,000). inhibition, % at 8 µM;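 active = inhibition of at least 50% at 8 µM in the primary screen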
Bfl-1 A1 inh: caspase 3/7 activation in MEF A1-2A-BIM cells, primary screen, A1 inhibitor project, cell-based, luminescence, HTS. caspase activation, % (no concentration beside the values). AID 2462, 2010. actives 0.066% (n = 330,000). Caspase-Glo 3/7 luminescence, 3 h; percent of clofoctol response, vehicle zero;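 active = over half of replicate activation scores above 10%, or exactly half above 10 with the replicate mean above 10; inconclusive = replicate mean below 10 yet half the replicates above 10; inactive = over half of replicates below 10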
697 NFkB inh: inhibitors of PMA/ionomycin-induced NF-kB reporter, 697 cells, primary screen, B-cell NF-kB inhibitor project, cell-based, luminescence, uHTS; 697 B-cell NF-kB luciferase reporter, 16 h; actives 0.33% (n = 330,000); AID 435022, 2010; inhibition, % at 4 µM; in the data active = inhibition above about 35%
Mdm2-MdmX conf: Mdm2-MdmX complex disruptors, retested hits, confirmation, luminescence, single concentration; shares compounds with Mdm2 MdmX PPI; Mdm2-MdmX binding, luminescent assay; inhibition, % at 8 µM; actives 55% (n = 10,000); in the data active = inhibition above about 40%
Full FLuc ctr: full-length luciferase signal inhibition, confirmation, counter-screen for Mdm2/MdmX interaction inhibitor project, cell-based, single concentration, SaOS-2; shares compounds with Mdm2 MdmX PPI; SaOS-2 full-length luciferase counterscreen, luminescence; inhibition, % at 8 µM; actives 77% (n = 6,200);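 active = mean inhibition at 8 µM reaching about 37%, which flags the compound as non-specific, limit read from the data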;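 also: p53-null SaOS-2 cells with luciferase driven by a doxycycline-inducible promoter; compound on cells about two nights before reading with doxycycline added after day one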
* hit, by the source's call; ? = inconclusive; nt = not tested or not shown. Only some compounds are listed: those with a hit (about 3.8% of all), similar ones and a draw of the others.

SMILES	Beta cell apopt	NTR1 ag	Jurkat NFkB inh	Mdm2 MdmX PPI	Bfl-1 A1 inh	697 NFkB inh	Mdm2-MdmX conf	Full FLuc ctr
Cn1c(=N)n(CC(=O)O)c2ccccc21	nt	1	13	11	1	1	nt	nt
CCCOc1ccc(CNC(=O)C2CCN(C(=O)N3CCOc4ccccc43)CC2)cc1	12	1	14	51*	0	-5	0	nt
COc1ccc([C@H]2CC(=O)C=C(c3cc(OC)ccc3OC)C2)cc1	5	2	44	51*	0	-23	51*	54*
CN(C(=O)C1CCC(CNS(=O)(=O)c2cccc3cccnc23)CC1)C1CCCCC1 (centres undefined)	-4	2	3	23	-1	-6	nt	nt
C[n+]1cccc(O)c1SCc1ccccc1	-5	1	-1	-7	0	-3	nt	nt
COC(=O)c1ccc(/C=N/NC(=O)c2ccccc2Cl)cc1	nt	0	-10	2	-2	-5	nt	nt
CCOc1ccc(/C=N/Nc2ccc(Cl)nn2)c(O)c1	119*	0	5	54*	0	-15	38	58*
O=[N+]([O-])CC(c1ccccc1)c1c[nH]c2ccccc12 (centres undefined)	2	4	20	34	0	-40	nt	nt
COc1ccc(S(=O)(=O)N2CCOC2CNC(=O)C(=O)NCCN2CCOCC2)cc1C (centres undefined)	-2	1	4	2	1	11	nt	nt
O=C(NCc1ccccc1)c1ccc(CN2CCC(Cc3ccccc3)CC2)cc1	-8	0	-6	54*	1	-10	28	nt
O=C(Cn1cnc2cc([N+](=O)[O-])ccc2c1=O)Nc1cccc(S(=O)(=O)N2CCOCC2)c1	6	0	9	61*	-1	4	8	nt
COc1cccc2cc(C(=O)Nc3cc(C)cc(C)c3)/c(=N/NS(=O)(=O)c3ccccc3)oc12	-3	1	2	78*	0	8	8	nt
COc1ccc(-c2cc(C(F)F)n3ncc(C(=O)N4CCc5ccccc54)c3n2)cc1	9	3	41	67*	0	-54	56*	73*
Cc1ccc(S(=O)(=O)CC(=O)NCc2ccc(Cl)cc2)cc1	2	0	1	2	0	11	nt	nt
Cc1ccc(NC(=O)c2nc(S(=O)(=O)Cc3ccccc3)ncc2Cl)cc1	109*	-2	18	82*	1	-122	63*	51*
c1ccc2c(c1)CCc1ccccc1C2=C1CCNCC1	-10	0	4	67*	0	-2	49*	73*
O=C(Nc1ccc2nc3n(c(=O)c2c1)CCCCC3)c1cc([N+](=O)[O-])ccc1F	16	11	29	98*	1	-83	79*	22
Clc1cncc(Cl)c1N/N=C/c1ccncc1	-25	4	35	65*	-1	24	63*	28
COc1cc(-c2nc(-c3ccc4c(c3)-c3ccccc3S4(=O)=O)c(-c3ccccc3)[nH]2)cc(OC)c1O	10	7	-6	77*	-1	22	67*	79*
COc1ccc(S(=O)(=O)N2c3ccccc3OCC2c2ccccc2)cc1 (centres undefined)	34	0	49	51*	0	-39	72*	48*
Cc1ccc(C)c(N(C(=O)CNC(=O)c2ccco2)C(C(=O)NC2CCCCC2)c2cccnc2)c1 (centres undefined)	0	1	9	-12	0	22	nt	nt
Cc1cc(C)c(C(=O)CC(=O)c2ccccc2Cl)c(O)c1	nt	1	13	31	0	-3	nt	nt
N#Cc1nc(NCC(F)F)nc(Nc2cc(F)cc(F)c2)n1	5	36	2	64*	0	-13	58*	28
CCc1cccc(NC(=O)CN(C)C2=NS(=O)(=O)c3ccccc32)c1	3	-2	-10	-44	-1	-33	nt	nt
C=C(C)Cn1c(=O)c2c(nc3n2CCCN3CCc2ccccc2)n(C)c1=O	-2	2	4	-1	0	-34	nt	nt
SMILES	Beta cell apopt	NTR1 ag	Jurkat NFkB inh	Mdm2 MdmX PPI	Bfl-1 A1 inh	697 NFkB inh	Mdm2-MdmX conf	Full FLuc ctr
COCCNC(=O)c1ccc2c(Cl)c3c(nc2c1)CCC3	4	3	-48	-26	-2	-27	nt	nt
COc1ccc(-c2cc(=O)n(-c3nc4ccccc4[nH]3)[nH]2)cc1	35	4	7	93*	-8	-2	13	nt
Cc1ccc(Cn2c(C(CO)Nc3nc(-c4ccc(Cl)c([N+](=O)[O-])c4)cs3)nc3ccccc32)cc1 (centres undefined)	-4	12	-1	64*	1	9	16	nt
CS(=O)(=O)c1nc(S(=O)(=O)c2ccc(Cl)cc2)c(N2CCOCC2)s1	-16	0	14	57*	0	0	13	nt
Cc1cccc(C(C(=O)NC2CCCC2)N(C(=O)c2csnn2)C2CCCC2)c1 (centres undefined)	-4	1	12	-3	0	13	nt	nt
N/C(=N\OC(=O)Cc1ccccc1)c1ccccn1	-11	0	-40	-13	-2	-58	nt	nt
Cn1cccc1C(=O)OCC(=O)N1CCN(c2ccccc2)CC1	-6	0	-3	6	-1	13	nt	nt
CCN(CC)S(=O)(=O)c1ccc2c(c1)C(=NO)c1cc(S(=O)(=O)N(CC)CC)ccc1-2	22	35	12	83*	0	-22	68*	24
O=C(Nc1ccc(OC(=O)c2ccccc2)c(-c2nc3ccccc3s2)c1)c1ccccc1	2	2	-3	68*	1	12	32	nt
CCOC(=O)C1=CNS(=O)(=O)NC1CCc1ccccc1 (centres undefined)	nt	1	nt	-10	nt	-13	nt	nt
COC(=O)c1cc(C)sc1NC(=O)CSc1ncccn1	8	0	0	14	-1	-24	nt	nt
CCCCN(CC)C(=O)CSc1nc2n[nH]c(C)c2c(=N)n1-c1cccc(C)c1	12	5	12	25	2	-14	nt	nt
CC(C(=O)NC(C)(C)C)N(C(=O)CS(=O)CC(=O)Nc1ccc(F)cc1)C1CCCC1 (centres undefined)	-2	-2	0	14	0	5	nt	nt

Compound activity: PubChem, several laboratories
